Hits are enriched below; roughly 7% of the tested compounds scored in any of these assays.
JMJD2A Tudor inh: qHTS Assay for Inhibitors of JMJD2A-Tudor Domain; Lysine-specific demethylase 4A (Homo sapiens), O75164; AlphaScreen JMJD2A-Tudor / H3K4me3 peptide binding; Potency, µM (titrated, usually from 114 µM), inactives show at the top dose activity change, negative = inhibition, actives largely listed as inhibitors; hit rate 4.4% among 390,000; AID 504339, 2011; also: potency is read from the fitted curve at half-maximal effect; % is scaled to controls: 0 for no effect and ±100 for the full control effect; nearly all actives have a fitted effect of over 50% in size
PLK1 PBD block: qHTS for Inhibitors of PLK1-PDB (polo-like kinase 1 - polo-box domain): Primary Screen | Plk1 PBD binding of FITC phosphopeptide, fluorescence polarization | AID 720504, 2013 | Serine/threonine-protein kinase PLK1 (Homo sapiens), P53350 | hit rate 2.8% among 360,000 | Potency, µM, for inactives: max response, negative = inhibition, usual class: inhibitors; also: potency is read from the fitted curve at half-maximal effect; series mostly up to about 57 µM; % is scaled to controls: 0 for no effect and ±100 for the full control effect; nearly all actives have a fitted effect of over 65% in size
BAZ2B block: qHTS Assay for Inhibitors of BAZ2B | Bromodomain adjacent to zinc finger domain protein 2B (Homo sapiens), Q9UIF8 | AlphaScreen BAZ2B-H3K14Ac peptide displacement | Potency, µM (titrated, usually from 114 µM), for the others: top-dose activity change, negative = inhibition, most hits filed as inhibitors | hit rate 4.4% among 360,000; also: potency is read from the fitted curve at half-maximal effect; % is scaled to controls: 0 for no effect and ±100 for the full control effect; nearly all actives have a fitted effect of over 60% in size
Target sequence (Q9UIF8 whole entry, looked up, the tested form may be a part): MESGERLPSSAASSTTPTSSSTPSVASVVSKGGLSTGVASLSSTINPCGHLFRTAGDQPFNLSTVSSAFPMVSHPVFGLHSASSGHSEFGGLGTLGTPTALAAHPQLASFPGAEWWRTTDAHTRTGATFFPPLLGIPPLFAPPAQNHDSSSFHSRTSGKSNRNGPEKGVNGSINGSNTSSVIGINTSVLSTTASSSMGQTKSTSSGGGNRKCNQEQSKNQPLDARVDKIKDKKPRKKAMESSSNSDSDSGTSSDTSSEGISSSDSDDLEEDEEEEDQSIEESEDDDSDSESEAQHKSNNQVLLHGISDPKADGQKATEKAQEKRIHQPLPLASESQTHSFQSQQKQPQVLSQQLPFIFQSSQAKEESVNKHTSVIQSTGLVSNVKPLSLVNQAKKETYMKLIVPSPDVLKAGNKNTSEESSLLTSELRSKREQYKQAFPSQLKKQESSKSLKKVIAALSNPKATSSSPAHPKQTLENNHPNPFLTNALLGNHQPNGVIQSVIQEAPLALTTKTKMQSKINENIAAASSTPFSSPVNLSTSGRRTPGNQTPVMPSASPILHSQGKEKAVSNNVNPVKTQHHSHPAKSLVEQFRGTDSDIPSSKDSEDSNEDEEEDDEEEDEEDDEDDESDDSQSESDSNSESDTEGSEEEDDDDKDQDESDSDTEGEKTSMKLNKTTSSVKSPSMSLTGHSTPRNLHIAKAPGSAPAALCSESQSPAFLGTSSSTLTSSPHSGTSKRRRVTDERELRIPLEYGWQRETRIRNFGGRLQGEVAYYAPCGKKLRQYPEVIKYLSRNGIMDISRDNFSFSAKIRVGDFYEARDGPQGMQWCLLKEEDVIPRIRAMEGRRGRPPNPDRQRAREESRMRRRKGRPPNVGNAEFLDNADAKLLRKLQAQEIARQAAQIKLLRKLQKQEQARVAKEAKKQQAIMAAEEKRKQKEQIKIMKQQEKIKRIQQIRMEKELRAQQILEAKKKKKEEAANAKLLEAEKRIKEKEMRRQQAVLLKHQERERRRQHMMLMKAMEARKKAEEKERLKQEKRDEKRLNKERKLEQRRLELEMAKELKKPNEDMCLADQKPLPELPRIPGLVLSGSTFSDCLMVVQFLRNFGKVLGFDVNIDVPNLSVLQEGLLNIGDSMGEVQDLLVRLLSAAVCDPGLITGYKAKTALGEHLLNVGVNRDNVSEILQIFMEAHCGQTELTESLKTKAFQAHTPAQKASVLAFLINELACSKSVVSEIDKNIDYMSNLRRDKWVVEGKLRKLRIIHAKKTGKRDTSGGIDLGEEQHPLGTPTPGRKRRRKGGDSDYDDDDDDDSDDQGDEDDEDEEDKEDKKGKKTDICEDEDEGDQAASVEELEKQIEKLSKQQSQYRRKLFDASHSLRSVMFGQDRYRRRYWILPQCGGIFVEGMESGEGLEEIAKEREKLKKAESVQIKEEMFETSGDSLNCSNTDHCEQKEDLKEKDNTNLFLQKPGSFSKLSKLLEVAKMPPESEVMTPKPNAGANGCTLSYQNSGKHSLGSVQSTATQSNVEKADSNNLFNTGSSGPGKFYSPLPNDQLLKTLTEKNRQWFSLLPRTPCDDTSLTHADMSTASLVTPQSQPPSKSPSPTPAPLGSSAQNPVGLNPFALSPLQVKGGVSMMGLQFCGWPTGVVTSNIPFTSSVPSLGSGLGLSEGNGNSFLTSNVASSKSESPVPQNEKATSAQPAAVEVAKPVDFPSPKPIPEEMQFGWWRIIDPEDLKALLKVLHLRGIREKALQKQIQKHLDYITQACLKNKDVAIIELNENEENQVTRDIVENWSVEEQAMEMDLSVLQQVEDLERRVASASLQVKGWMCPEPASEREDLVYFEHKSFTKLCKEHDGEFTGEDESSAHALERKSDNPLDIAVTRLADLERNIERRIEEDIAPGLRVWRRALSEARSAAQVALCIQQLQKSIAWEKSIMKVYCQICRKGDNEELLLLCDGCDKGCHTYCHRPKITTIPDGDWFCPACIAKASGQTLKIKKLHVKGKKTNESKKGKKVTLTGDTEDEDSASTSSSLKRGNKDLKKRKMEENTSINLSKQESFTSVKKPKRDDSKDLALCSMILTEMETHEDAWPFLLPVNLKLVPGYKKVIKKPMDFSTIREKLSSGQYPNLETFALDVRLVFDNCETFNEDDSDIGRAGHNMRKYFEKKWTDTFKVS
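Inhibition is scored as reduced AlphaScreen emission. The BAZ2B/b-H3(5-23)K14Ac complex (50 nM each) in PBS pH 7.4, 0.01% Tween-20 meets compound (up to 110 uM) for 30 min at RT before bead addition.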
HP1b chromo inh: HTS for Inhibitors of HP1-beta Chromodomain Interactions with Methylated Histone Tails | AlphaScreen HP1-beta / biotin-H3K9me3 peptide binding | Chromobox protein homolog 1 (Homo sapiens), P83916 | hit rate 0.56% among 390,000 | AID 540317, 2011 | Potency, µM (doses to about 114 µM), for the others: at the top dose activity change, negative = inhibition, most hits filed as inhibitors; also: potency is read from the fitted curve at half-maximal effect; nearly all actives have a fitted effect of over 70% in size
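Compound inhibition of the preformed complex between 50 nM HP1-beta and 50 nM biotinylated H3K9me3 peptide was read by AlphaScreen. Buffer was PBS pH 7.4 with 0.01% Tween-20. Incubations ran 30 min at room temperature, with 10 ug/mL donor/acceptor beads.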
PI5P4K alpha inh: qHTS for Inhibitors of phosphatidylinositol 5-phosphate 4-kinase (PI5P4K); Phosphatidylinositol 5-phosphate 4-kinase type-2 alpha (Homo sapiens), P48426; hit rate 1.2% among 330,000; PI5P4Kalpha enzyme, ADP-Glo luminescence, 60 min; active compounds read low; AID 652105, 2013; max response, %; active = max response of -50% or lower; inconclusive = between -30% and -50%; inactive = -30% or higher; also: value at the top dose of about 77 µM; % is scaled to controls: 0 for no effect and ±100 for the full control effect
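Human PI5P4Kalpha with substrate in 0.038 M HEPES pH 7.4, 0.28 mM EGTA, 0.1% CHAPS, 5% DMSO; reaction started with 5 microM ATP (final), 60 min at room temperature. ADP formed read by ADP-Glo luminescence.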
GCN5L2 inh: qHTS Assay for Inhibitors of GCN5L2; GCN5L2 HAT assay, ThioGlo1 CoA-SH fluorescence; Potency, µM (titrated, usually from 58.9 µM), for the others: top-dose activity change, negative = inhibition, hits mostly inhibitors; hit rate 0.21% among 390,000; AID 504327, 2011; also: potency is read from the fitted curve at half-maximal effect; % is scaled to controls: 0 for no effect and ±100 for the full control effect
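Enzyme at 20nM final was mixed with library compounds for 15 min at room temperature. Peptide H3(1-25) at 75uM, acetyl-CoA at 70uM and ThioGlo1 at 50uM were then added. Plates were read immediately and after 20 min (Ex340nm/Em540nm).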
* hit, by the source's call; ? = inconclusive; . = not tested or not shown; [ ] = another dose, or the depositor's remark. Unless noted, calls follow the shape of the dose curve; as a rule, active = well fitted curve in the direction sought with a large enough effect; inconclusive = small, poorly fitted or top-dose-only effect, or another doubt; inactive = no such curve, though single readings can be large; an effect the other way counts as inactive or inconclusive.

SMILES | JMJD2A Tudor inh | PLK1 PBD block | BAZ2B block | HP1b chromo inh | PI5P4K alpha inh | GCN5L2 inh
CCN(C(=O)COC(=O)c1cc(-c2cccs2)nc2ccccc12)C1CCS(=O)(=O)C1 (centres undefined) | 6% | -13% | 4% | 47% | 3 | -10%
COc1ccc(C2=Nn3c(nnc3-c3ccccc3C)SC2)cc1 | -17% | . | . | . | . | .
COc1cc2[nH]c(=O)n(Cc3ccc(C(=O)N4CCN(c5cc(Cl)ccc5C)CC4)cc3)c(=O)c2cc1OC | -30% | . | ? | -11% | . | -1%
COc1ccc(C(=O)N/N=C(\C)CC(=O)Nc2ccc(N(C)C)cc2)c(OC)c1 | ? | -4% | 40µM* | ? | -5 | -5%
Cc1occc1-c1n[nH]c(=S)n1CC(C)C | 5µM* | -10% | 8% | -8% | . | 2%
Oc1ccc(/C=N/N(c2ccccc2)c2ccccc2)cc1O | 56µM* | ? | -18% | ? | ? | ?
O=C(CN1C(=O)NC2(CCOc3ccccc32)C1=O)NCCc1ccc(F)cc1 (centres undefined) | 3% | -1% | . | 52% | -5 | -3%
COc1ccc(-c2nc(CSCC(=O)N3CCN(c4ccccc4F)CC3)c(C)o2)cc1 | -25% | . | -36% | 5% | . | -7%
COc1cccc(-c2nc(NC(C)(C)C)c3ccccc3n2)c1O | ? | -5% | ? | -10% | . | -17%
c1cc2c3c(cccc3c1)C(N1CCCCCC1)=N2 | -11%[57.1 µM] | -20% | -15% | 27% | -6 | -3%
C=C1C(=O)C=C2CN(C(=O)c3ccccc3)[C@@](Cc3ccc(F)cc3)(C(=O)OC)[C@@H]12 | -29% | 17µM* | -7% | 11% | -77* | -2%
NNC(=O)c1nn(-c2ccc(Cl)cc2)cc1O | -23%[11.4 µM] | 17µM* | -23% | -4% | ? | -12%
CNC(=S)NNC(=O)c1cc(C(C)(C)C)nn1Cc1ccc(F)cc1 | -20% | -15% | -11% | 7% | -7 | -3%
Cc1ccc(Nc2c(-c3ccc(C)cc3)nc3c(C)cccn23)cc1 | ? | . | . | ? | . | -14%
O=C1C=C(c2ccc3cc[nH]c3c2)C[C@@H](c2ccc3c(c2)OCO3)C1 | 56µM* | ? | 50µM* | ? | ? | -20%
C[C@H](CO)N1C[C@H](C)[C@@H](CN(C)C(=O)Nc2ccc(C(F)(F)F)cc2)Oc2ccc(NC(=O)c3ccncc3)cc2C1=O | -17% | -10% | . | 13% | -1 | 0%
COc1cc2ncnc(N(C)Cc3csc(C)n3)c2cc1-c1ccc2c(c1)OCO2 | 8.9µM* | . | . | . | . | .
CCCOc1ccc(C(=O)CCN2CCCCC2)cc1 | -13% | 13µM* | -7% | 29% | 0 | -3%
CSc1cccc(Nc2ccc(S(=O)(=O)N3CCOCC3)cc2[N+](=O)[O-])c1 | ? | -4% | ? | -14% | 2 | -11%
Cc1nc2nc(C)n(CCN3CCOCC3)c(=O)c2c(-c2cccc([N+](=O)[O-])c2)c1C(=O)CCCCCCCCCCN1CCC(c2ccccc2)(c2ccccc2)CC1 | 25µM* | 1% | . | 40µM* | 3 | .
COc1ccccc1-c1nc(C#N)c(NCc2ccc(F)cc2)o1 | -34% | -2% | 50µM* | ? | 12 | 1%
CC1CCCC(C)N1/N=C/c1ccccc1F (centres undefined) | 3.2µM* | -3% | 50µM* | ? | -3 | 1%
CCCCN(Cc1cc2cc(OC)ccc2[nH]c1=O)C(=O)c1ccccn1 | -12% | ? | -24% | -10% | -3 | -26%
COc1ccccc1NS(=O)(=O)c1ccc(NN=C2CCCCC2)c([N+](=O)[O-])c1 | ? | -6% | 8.9µM* | ? | 9 | -5%
C=CCNS(=O)(=O)c1cccc(C(C)=O)c1 | 3% | -6% | 13% | 25% | -2 | -2%
SMILES | JMJD2A Tudor inh | PLK1 PBD block | BAZ2B block | HP1b chromo inh | PI5P4K alpha inh | GCN5L2 inh
COc1cc(C(=O)NC(=S)Nc2ccc([N+](=O)[O-])cc2C)cc(OC)c1OC | ? | -15% | 7% | -14% | -3 | -2%
CC1(CCc2ccccc2)NC(=S)N(c2ccccc2)N1 (centres undefined) | ? | 1% | 50µM* | 28% | -10 | ?
CN(C)c1ccc(CN(CC2CCCO2)C(=O)COc2ccccc2Cl)cc1 (centres undefined) | 45µM* | . | 40µM* | ? | . | -3%
COc1ccccc1Nc1sc(C(=O)c2ccc3c(c2)OCO3)c(N)c1S(=O)(=O)c1ccccc1 | -23% | . | 4% | 26%[57 µM] | . | -10%
Nc1ccccc1Nc1c(F)c(F)nc(F)c1Cl | -33% | -2% | ? | 13% | -5 | -2%
Cc1ccc(Sc2ccc(S(=O)(=O)Nc3ccc(C(=O)O)cc3)cc2)cc1C | -35% | ? | . | 7% | -13 | -26%
Cc1ccc(-n2nc3c(=O)n(CC(=O)NCCc4ccc(Cl)cc4)nc(C)c3c2C)cc1 | -34% | -6% | 79µM* | 12%[57 µM] | 1 | 1%
CCCn1ccc2c(OCC(=O)Nc3cc(C)ccc3C)cccc2c1=O | -9% | . | 7% | 54% | . | 5%
CCC1(c2ccc(Cl)cc2)NC(=S)N(c2ccc(C)cc2)N1 (centres undefined) | 79µM* | -11% | -35% | 9% | -10 | -19%
CCOC(=O)N1CCN(c2ccc(O)cc2)CC1 | 35µM* | 2% | 8% | -69% | -6 | -4%
Cc1ccc(N(C)C(=O)c2noc3c2CCCCC3)cc1C | -6% | . | 11%[57.1 µM] | 12% | . | 7%
Cc1ccccc1Cn1c(SCc2ccc(C(=O)NC(C)c3ccccc3)cc2)nc2ccncc21 (centres undefined) | -18% | . | -10% | 25% | . | -7%
Fc1ccc2c(c1)c1n[nH]c(=S)nc1n2CCc1ccccc1 | -10% | 21µM* | -15% | 51% | -24 | -2%
CCOC(=O)C1CCCCN1Cc1cn(C)nc1-c1ccccc1F (centres undefined) | 5% | 3% | 2% | 18% | 0 | -2%
CC(C)OC(=O)N(C)C[C@H]1OCc2cn(nn2)CCCC(=O)N([C@H](C)CO)C[C@@H]1C | . | -17% | . | . | -12 | .
CCOc1ccc(N(CC(=O)NC2CCCCC2)S(=O)(=O)c2c(C)noc2C)cc1 | ? | 30µM* | -1% | 18% | -1 | -1%
Cc1ccc(C(=O)N2[C@@H]3CN(C)C(=O)[C@@]2(C)[C@H]2C(=O)N(C)C(=O)[C@@H]32)cc1 | -20% | 2% | . | 22% | 1 | .
Cn1nnnc1Sc1ncnc2scc(Br)c12 | 5% | . | . | 47% | . | 1%
Nc1ccc(OC(=O)Nc2ccc(O)cc2)cc1 | ? | -4% | -8% | -3% | -9 | -6%
